High-throughput results: PubChem, National Center for Advancing Translational Sciences (NCATS)
KB-V1 MDR tox – kills drug-selected multidrug resistant KB-V1 cells. Potency, µM (series often up to 46.1 µM), most hits filed as cytotoxic. hit rate 3.4% among 400,000. KB-V1 MDR cells viability, CellTiter-Glo, 72 h. AID 1347076; also: potency is read from the fitted curve at half-maximal effect; nearly all actives have a fitted effect of over 60% in size
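KB-V1, DMEM (no phenol red) + 10% FBS; cpd pin-transferred, titration series; 72 h, 37 degrees C; CellTiter-Glo, luminescence. Data normalized, curve-fit.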
KB-3-1 tox – kills parental KB-3-1 adenocarcinoma cells | hit rate 1.4% among 400,000 | KB-3-1 viability, CellTiter-Glo ATP luminescence, 72 h | AID 1347075 | Potency, µM (series often up to 46.1 µM), hits mostly cytotoxic; also: potency is read from the fitted curve at half-maximal effect; nearly all actives have a fitted effect of over 60% in size
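Cells are dispensed, compounds pinned in, plates held at 37 °C for 72 h, then CellTiter-Glo is added and luminescence read after 10 minutes. Cell line: parental KB-3-1 in phenol-red-free DMEM, 10% FBS.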
HT1080 IDH1KD tx – kills HT-1080 cells with IDH1 knockdown; HT-1080 IDH1 knockdown viability, ATP luminescence, 48 h; AID 686971; hit rate 2% among 360,000; Potency, µM (top dose mostly 46.1 µM), inactives show top-dose activity, negative = toxicity, actives largely listed as cytotoxic;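 also: potency is read from the fitted curve at half-maximal effect; 0% = DMSO wells and -100% = cell-free medium wells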
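Luminescent ATP read-out (CellTiter-Glo, 10 min at room temperature) after 48 h compound exposure at 37 °C gave viability of IDH1-knockdown HT-1080 cells. Activity was normalised to DMSO and cell-free wells, then fitted as concentration-response curves.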
IL-1B inflam inh – inhibitors of inflammasome signaling (IL-1 beta secretion). activity change, % at 57.5 µM. THP-1 LPS/ATP IL-1B secretion, AlphaLISA, 16 h; active compounds read low. AID 743279. hit rate 4.7% among 360,000; in the data active = activity change below about -50%; inconclusive = mostly about -30% to -49%
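Secreted IL-1B measured by AlphaLISA bead assay after 16 h compound exposure of THP-1 cells; compounds (final up to 57.5 uM) added 1 h before LPS (250 ng/mL) and ATP (1.25 mM) stimulation; lower signal means less secretion.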
HT1080-NT tox – kills 2HG-producing HT-1080-NT fibrosarcoma cells | HT-1080-NT fibrosarcoma viability, CellTiter-Glo ATP luminescence, 48 h | Potency, µM (doses to about 46.1 µM), for the others: at the top dose activity, negative = less viability, hits mostly cytotoxic | hit rate 1.6% among 360,000;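 also: NT is the 2HG producing partner of a matched IDH1 knockdown line; potency is read from the fitted curve at half-maximal effect; 0% = DMSO-treated cells and -100% = media-only wells without cells; nearly all actives have a fitted effect of over 55% in size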
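Fibrosarcoma NT cells, 750 per well in 5% FBS RPMI, were exposed to compound for 48 hours. Viability: CellTiter-Glo luminescence.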
Active calls of the source: *; i = inactive; ? = inconclusive; · = not tested or not shown; [ ] = remark or other dose. A selection: hits, their analogues and other compounds. The true share with any hit is near 8.8%. Unless noted, calls follow the shape of the dose curve; as a rule, active = well fitted curve in the direction sought with a large enough effect; inconclusive = small, poorly fitted or top-dose-only effect, or another doubt; inactive = no such curve, though single readings can be large; an effect the other way counts as inactive or inconclusive. Unless noted, % is scaled to controls: 0 for no effect and ±100 for the full control effect.

SMILES | KB-V1 MDR tox | KB-3-1 tox | HT1080 IDH1KD tx | IL-1B inflam inh | HT1080-NT tox
CN(C)CCCSc1nc(-c2ccccc2)nc2c1CCC2 | i | i | -10% | -53* | -22%
CCOC(=O)c1cnc2ccc(OCC)cc2c1N(C)Cc1ccccc1 | ? | i | ? | -71* | ?
O=C(NCCO)c1ccc(Oc2ccc(C(F)(F)F)cc2[N+](=O)[O-])cc1 | i | i | -8% | -2 | ?
COC(=O)N/N=C/c1ccc([N+](=O)[O-])s1 | ? | i | ? | -17 | -1%
O=C(CC(=O)Nc1cccc(Cl)c1Cl)Nc1cccc(Cl)c1Cl | i | i | 0% | -15 | -7%
S=C(NC1CCCCC1)N1CCc2ccccc2C1 | 15µM* | ? | ? | 6 | -9%
COCCNC(=O)NC1(C(F)(F)F)Oc2ccc(Cl)cc2O1 (stereo not drawn) | ? | 23µM* | ? | 0 | ?
CCCCCCOC(=O)C[N+](C)(C)CCOC1CC2CCC1(C)C2(C)C (stereo not drawn) | i | i | 5% | -2 | -3%
CCn1c(C)c(C(C)=O)c(N2CCN(c3cccc(Cl)c3)CC2)nc1=S | i | i | -5% | -5 | 0%
Cc1ccc2nsnc2c1S(=O)(=O)N1CCN(CCc2ccccc2)CC1 | 12µM* | ? | -2% | -4 | -4%
Cc1cc(-c2cccs2)c2c(N)c(C(=O)c3ccc4c(c3)OCO4)sc2n1 | 6.5µM* | ? | 8% | -21 | 6%
O=C(Nc1cccc(S(=O)(=O)NC2=NCCC2)c1)c1cc(-c2ccco2)nc2ccccc12 | i | i | -16% | 35 | -1%
CCOC(=O)Cc1nnc(NC(=O)c2ccccc2OC)s1 | i | i | 2% | -14 | 17%
CC(Oc1ccc(Cl)cc1)C(=O)Nc1sccc1C(N)=O (stereo not drawn) | 9.2µM* | i | -10% | -62* | -15%
Cc1c(C(=O)NCc2ccc(C(C)C)cc2)sc(=O)n1Cc1ccc(S(=O)(=O)N(C)C)cc1 | 2.6µM* | ? | ? | -25 | -15%
Nc1c(C(=O)Nc2ccccc2Cl)nnn1Cc1cccc(Cl)c1 | i | i | · | · | ·
O=C(CN1C(=O)CCC1=O)Nc1nc(-c2nc3ccccc3s2)cs1 | i | i | 18% | -57* | 13%
O=c1c2cc(F)ccc2sn1-c1ccccc1Cl | i | ? | ? | -105* | ?
CCOC(=O)c1cc2c(ccn2C)n1CC(=O)N(Cc1ccccc1)c1ccccc1 | ? | ? | -16% | -72* | -9%
Fc1ccc2c(c1)C(c1ccncc1)=NNC(c1ccccc1)=N2 | i | i | 9% | -4 | 6%
Brc1ccc2c(c1)OCCOCCOCCOCCOCCOCCO2 | 6.5µM* | i | -2% | -27 | 1%
CC(=O)N1CCC(N(Cc2ccco2)C(=O)Nc2cccc(C)c2)CC1 | ? | i | · | · | ·
CC(=O)C1C(c2cccc(F)c2)c2c(n[nH]c2C)CC1(C)O (stereo not drawn) | i | i | -1% | 12 | 12%
Cc1ccccc1NS(=O)(=O)c1ccc(C(=O)N2CCN(S(=O)(=O)c3ccccc3)CC2)cc1 | ? | i | 14% | -4 | 6%
O=[N+]([O-])c1ccccc1S(=O)(=O)NCc1ccccn1 | i | i | · | · | ·
O=c1cc(C=NNc2ccccc2)[nH]c(=O)[nH]1 | i | i | 4% | -6 | -8%
CC1(C)COC(c2cc([N+](=O)[O-])ccc2Cl)=N1 | i | i | 1%[9.24 µM] | -9 | 6%
C=C1C(=O)C2=CC1CCC(=O)C1(C)CCC(OC(C)=O)C(C)(C)C1CC2O (stereo not drawn) | 6.5µM* | 8.2µM* | 5.8µM* | -107* | -24%
